# PubChem BioAssay (EPA / NIEHS)
# Inconclusive results are not listed. Calls of active or inactive are those of the source. How the source made its calls: active means hit-call score of the fitted dose curve at least 0.9, where 1 is the maximum; inconclusive means response in the unintended direction; inactive means score below 0.9.
# Target: Estrogen receptor (Homo sapiens) (UniProt P03372)
# Experiment: OT_ER_ERaERa_1440: Odyssey Thera (OT) 24-hour HEK293T Protein-Complementation Assay for Estrogen Receptor-alpha/-alpha Homodimer (AID 2283349);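 further: hits raise fluorescence above DMSO for agonists and antagonists alike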
# Procedure, shortened: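 HEK293T cells stably expressing the human ER alpha ligand-binding domain (aa 310-547) as a homodimer PCA were dosed for 24 hours. Fluorescence intensity was read by laser scanning cytometry, and gain of signal was fitted relative to DMSO vehicle.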
# Sequence of Estrogen receptor (Homo sapiens) (P03372 whole entry, looked up, the tested form may be a part): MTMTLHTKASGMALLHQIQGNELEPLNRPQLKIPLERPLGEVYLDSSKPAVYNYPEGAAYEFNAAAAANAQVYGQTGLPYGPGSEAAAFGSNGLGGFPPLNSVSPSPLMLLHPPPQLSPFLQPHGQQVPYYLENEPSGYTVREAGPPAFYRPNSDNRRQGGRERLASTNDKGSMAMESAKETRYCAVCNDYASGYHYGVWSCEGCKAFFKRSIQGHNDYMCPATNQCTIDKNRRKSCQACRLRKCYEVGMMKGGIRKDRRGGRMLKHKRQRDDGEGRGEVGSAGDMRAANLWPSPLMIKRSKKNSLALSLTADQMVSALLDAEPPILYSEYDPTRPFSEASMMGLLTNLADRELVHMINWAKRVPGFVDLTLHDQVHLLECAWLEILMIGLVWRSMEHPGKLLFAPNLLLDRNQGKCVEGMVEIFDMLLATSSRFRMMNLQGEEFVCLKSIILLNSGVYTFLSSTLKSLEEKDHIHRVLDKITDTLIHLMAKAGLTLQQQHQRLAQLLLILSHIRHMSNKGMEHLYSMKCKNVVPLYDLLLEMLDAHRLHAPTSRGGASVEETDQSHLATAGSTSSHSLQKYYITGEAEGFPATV
SMILES,outcome,AC50
NC(=O)N(O)[C@@H]1C=C[C@H](Oc2cccc(Oc3ccc(F)cc3)c2)C1,inactive,–
CCOC(=O)CC(O)(CC(=O)OCC)C(=O)OCC,inactive,–
CC(=O)CC(C)(C)O,inactive,–
CCCCC(CC)COC(=O)CCCCC(=O)OCc1ccccc1 (stereo not drawn),inactive,–
CC(C)CCCCCCOC(=O)CCCCC(=O)OCCCCCCC(C)C,inactive,–
CC(C)(C)c1ccc(O)c(C(C)(C)C)c1,inactive,–
CCCCC(CC)COC(=O)CCCCC(=O)OCC(CC)CCCC (stereo not drawn),inactive,–
CCCCCCCCOC(=O)CCCCCCCCC(=O)OCCCCCCCC,inactive,–
CC(C)(C)c1cc(C(C)(C)C)c(O)c(C(C)(C)C)c1,inactive,–
c1ccc2c(c1)ccc1ccccc12,inactive,–
CCCCCCCCC(=O)O,inactive,–
CCCCCCC(=O)O,inactive,–
CC(C)(C)CC(C)(C)c1ccc(O)c(-n2nc3ccccc3n2)c1,inactive,–
CN(C)C=O,inactive,–
CC(=O)NC1(c2cccc(F)c2)CCN(CC[C@@]2(c3ccc(Cl)c(Cl)c3)CN(c3ccccc3)C(=O)CO2)CC1,inactive,–
c1ccc2c(c1)Cc1ccccc1-2,inactive,–

SMILES,outcome,AC50
COC(=O)CCCCC(=O)OC,inactive,–
N#C[C@@H]1CC(F)(F)CN1C(=O)CNC1CC2CCC(C1)N2c1ncccn1 (stereo partly drawn),inactive,–
CCc1ccc(CCOc2ccc(CC3SC(=O)NC3=O)cc2)nc1 (stereo not drawn),–,75.1 µM (active)
CCc1nn(C2CCCCC2)c2cc(C3(C#N)CCC(C(=O)O)CC3)ccc12 (stereo not drawn),inactive,–
Nc1cccc2c(N)cccc12,–,11.9 µM (active)
OC1CCCCC1,inactive,–
CCCCOCCO,inactive,–
CC(O)C(=O)O (stereo not drawn),inactive,–
COc1ccc([N+](=O)[O-])cc1N,inactive,–
Oc1cccc(O)c1,inactive,–
CC[C@H](C)[C@@H](C(=O)O)n1sc2ccccc2c1=O,inactive,–
Cc1cc(C)c(O)c(C)c1,inactive,–
CC(C)(C)c1cccc(C(C)(C)C)c1O,inactive,–
OCCC(F)(F)C(F)(F)C(F)(F)C(F)(F)C(F)(F)C(F)(F)F,inactive,–
CCCCCCCCCCCCCCCS(=O)(=O)Oc1ccccc1,inactive,–

# Target: Estrogen receptor (Homo sapiens) (UniProt P03372)
# Experiment: OT_ER_ERaERa_0480: Odyssey Thera (OT) 8-hour HEK293T Protein-Complementation Assay for Estrogen Receptor-alpha/-alpha Homodimer (AID 2283351);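 further: rise in fluorescence from reassembled reporter fragments on ERα LBD homodimer in nucleus or whole cell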
# Procedure, shortened: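 HEK293T, stable ERα LBD (aa 310-547) PCA homodimer; 8 h compound exposure; fluorescence intensity, laser scanning cytometer; positive fitting direction, DMSO baseline.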
SMILES,outcome,AC50
NC(=O)N(O)[C@@H]1C=C[C@H](Oc2cccc(Oc3ccc(F)cc3)c2)C1,inactive,–
CCOC(=O)CC(O)(CC(=O)OCC)C(=O)OCC,inactive,–
CC(=O)CC(C)(C)O,inactive,–
CCCCC(CC)COC(=O)CCCCC(=O)OCc1ccccc1 (stereo not drawn),inactive,–
CC(C)CCCCCCOC(=O)CCCCC(=O)OCCCCCCC(C)C,inactive,–
CC(C)(C)c1ccc(O)c(C(C)(C)C)c1,inactive,–
CCCCC(CC)COC(=O)CCCCC(=O)OCC(CC)CCCC (stereo not drawn),inactive,–
CCCCCCCCOC(=O)CCCCCCCCC(=O)OCCCCCCCC,inactive,–
CC(C)(C)c1cc(C(C)(C)C)c(O)c(C(C)(C)C)c1,inactive,–
c1ccc2c(c1)ccc1ccccc12,inactive,–
CCCCCCCCC(=O)O,inactive,–
CCCCCCC(=O)O,inactive,–
CC(C)(C)CC(C)(C)c1ccc(O)c(-n2nc3ccccc3n2)c1,inactive,–
CN(C)C=O,inactive,–
CC(=O)NC1(c2cccc(F)c2)CCN(CC[C@@]2(c3ccc(Cl)c(Cl)c3)CN(c3ccccc3)C(=O)CO2)CC1,inactive,–
c1ccc2c(c1)Cc1ccccc1-2,inactive,–

SMILES,outcome,AC50
COC(=O)CCCCC(=O)OC,inactive,–
N#C[C@@H]1CC(F)(F)CN1C(=O)CNC1CC2CCC(C1)N2c1ncccn1 (stereo partly drawn),inactive,–
CCc1ccc(CCOc2ccc(CC3SC(=O)NC3=O)cc2)nc1 (stereo not drawn),–,76.7 µM (active)
CCc1nn(C2CCCCC2)c2cc(C3(C#N)CCC(C(=O)O)CC3)ccc12 (stereo not drawn),inactive,–
Nc1cccc2c(N)cccc12,inactive,–
OC1CCCCC1,inactive,–
CCCCOCCO,inactive,–
CCCCCCCCCCCCCC[N+](C)(C)C,inactive,–
CC(O)C(=O)O (stereo not drawn),inactive,–
COc1ccc([N+](=O)[O-])cc1N,inactive,–
Oc1cccc(O)c1,inactive,–
CC[C@H](C)[C@@H](C(=O)O)n1sc2ccccc2c1=O,inactive,–
Cc1cc(C)c(O)c(C)c1,inactive,–
CC(C)(C)c1cccc(C(C)(C)C)c1O,inactive,–
OCCC(F)(F)C(F)(F)C(F)(F)C(F)(F)C(F)(F)C(F)(F)F,inactive,–
CCCCCCCCCCCCCCCS(=O)(=O)Oc1ccccc1,inactive,–

# Target: Estrogen receptor (Homo sapiens) + Estrogen receptor beta (Homo sapiens) (UniProt P03372+Q92731)
# Sequence (P03372 whole entry, looked up): as the sequence (P03372 whole entry, looked up, the tested form may be a part) above
# Sequence (Q92731 whole entry, looked up): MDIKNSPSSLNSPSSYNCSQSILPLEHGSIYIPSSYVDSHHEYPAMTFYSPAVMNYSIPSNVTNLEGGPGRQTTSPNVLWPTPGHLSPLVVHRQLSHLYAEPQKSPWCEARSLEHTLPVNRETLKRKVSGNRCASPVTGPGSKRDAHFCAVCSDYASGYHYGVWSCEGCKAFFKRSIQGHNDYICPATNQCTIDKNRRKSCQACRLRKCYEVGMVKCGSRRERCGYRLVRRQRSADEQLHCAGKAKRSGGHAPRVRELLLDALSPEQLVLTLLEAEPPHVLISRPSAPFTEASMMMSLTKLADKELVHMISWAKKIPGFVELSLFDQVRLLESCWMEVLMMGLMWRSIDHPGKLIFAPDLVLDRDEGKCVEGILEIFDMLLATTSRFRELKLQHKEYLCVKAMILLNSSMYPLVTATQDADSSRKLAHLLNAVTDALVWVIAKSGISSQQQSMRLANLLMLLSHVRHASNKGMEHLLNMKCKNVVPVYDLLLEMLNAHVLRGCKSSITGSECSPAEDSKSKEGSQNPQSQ
# Experiment: OT_ER_ERaERb_0480: Odyssey Thera (OT) 8-hour HEK293T Protein-Complementation Assay for Estrogen Receptor-alpha/-beta Heterodimer (AID 2283352)
# Procedure, shortened: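 HEK293T protein-fragment complementation assay of ER-alpha/ER-beta LBD heterodimerisation, read 8 h after dosing. Mean nuclear/cytoplasmic fluorescence intensity measured by laser scanning cytometry; gain of signal fitted relative to DMSO.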
SMILES,outcome,AC50
NC(=O)N(O)[C@@H]1C=C[C@H](Oc2cccc(Oc3ccc(F)cc3)c2)C1,inactive,–
CCOC(=O)CC(O)(CC(=O)OCC)C(=O)OCC,inactive,–
CC(=O)CC(C)(C)O,inactive,–
CCCCC(CC)COC(=O)CCCCC(=O)OCc1ccccc1 (stereo not drawn),inactive,–
CCCCC(CC)COC(=O)CCCCC(=O)OCC(CC)CCCC (stereo not drawn),inactive,–
CCCCCCCCOC(=O)CCCCCCCCC(=O)OCCCCCCCC,inactive,–
CC(C)(C)c1cc(C(C)(C)C)c(O)c(C(C)(C)C)c1,–,50 µM (active)
CCCCCCCCC(=O)O,inactive,–
CC(C)(C)CC(C)(C)c1ccc(O)c(-n2nc3ccccc3n2)c1,inactive,–
CN(C)C=O,inactive,–
c1ccc2c(c1)Cc1ccccc1-2,inactive,–
N#C[C@@H]1CC(F)(F)CN1C(=O)CNC1CC2CCC(C1)N2c1ncccn1 (stereo partly drawn),inactive,–
CCc1ccc(CCOc2ccc(CC3SC(=O)NC3=O)cc2)nc1 (stereo not drawn),inactive,–
CCc1nn(C2CCCCC2)c2cc(C3(C#N)CCC(C(=O)O)CC3)ccc12 (stereo not drawn),inactive,–
Nc1cccc2c(N)cccc12,inactive,–
COc1ccc([N+](=O)[O-])cc1N,inactive,–
Oc1cccc(O)c1,inactive,–
CC[C@H](C)[C@@H](C(=O)O)n1sc2ccccc2c1=O,inactive,–
OCCC(F)(F)C(F)(F)C(F)(F)C(F)(F)C(F)(F)C(F)(F)F,inactive,–
CCCCCCCCCCCCCCCS(=O)(=O)Oc1ccccc1,inactive,–
